Assay outcomes: PubChem BioAssay, National Center for Advancing Translational Sciences (NCATS)
CtBP-E1A inh = blocks the CtBP interaction with E1A; AlphaScreen GST-E1A/His-CtBP binding, 1536-well; hits give low values; activity change, % (concentration not given with the values); 0.49% of 340,000 active; AID 651724; in the data active = activity change below about -65%; inconclusive = mostly about -30% to -63%
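AlphaScreen with 125 nM GST-E1A and 125 nM His-CtBP (5X stocks) in Tris pH 8.0, 300 mM NaCl, BSA, Tween 20, TCEP. Compounds preincubated 2 h at 37 deg C, then glutathione donor/nickel acceptor beads added for 1 h at 37 deg C in dark.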
JMJD2A Tudor = inhibitors of human JMJD2A Tudor domain; O75164; Potency, µM (highest dose often 114 µM), most hits filed as inhibitors; 4.4% of 390,000 active; AlphaScreen JMJD2A-Tudor / H3K4me3 peptide binding; also: nearly all actives have a fitted effect of over 50% in size
BAZ2B block = BAZ2B (human) inhibition; AlphaScreen BAZ2B-H3K14Ac peptide displacement; Potency, µM (series often up to 114 µM), actives largely listed as inhibitors; 4.4% of 360,000 active; also: nearly all actives have a fitted effect of over 60% in size
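In this displacement format the biotinylated H3(5-23) peptide acetylated at Lys14 serves as ligand at 50 nM, with BAZ2B at 50 nM in PBS pH 7.4 containing 0.01% Tween-20. Donor and acceptor beads are 10 ug/mL final.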
Six1-Eya2 blk = inhibitors of human Six1/Eya2 interaction; AlphaScreen GST-Six1/His-Eya2 binding, biochemical; hits give low values; activity change, % (concentration not given with the values); 0.56% of 360,000 active; AID 651725; in the data active = activity change below about -65%; inconclusive = mostly about -30% to -63%
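Six1/Eya2 binding was read as AlphaScreen signal after compounds were pinned into GST-Six1 plus His-tagged Eya2 (5X stock 250/500 nM) in pH 8.0 Tris/NaCl/TCEP buffer, beads added, then incubated 1 h, 37 C, dark.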
HP1b binding inh = inhibitors of HP1-beta chromodomain binding to methylated histone tails; P83916; AlphaScreen HP1-beta / biotin-H3K9me3 peptide binding; Potency, µM (highest dose often 114 µM), actives largely listed as inhibitors; 0.56% of 390,000 active; also: nearly all actives have a fitted effect of over 70% in size
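Compound inhibition of the preformed complex between 50 nM HP1-beta and 50 nM biotinylated H3K9me3 peptide was read by AlphaScreen. Buffer was PBS pH 7.4 with 0.01% Tween-20. Incubations ran 30 min at room temperature, with 10 ug/mL donor/acceptor beads.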
G9a inh = G9a (human) methyltransferase inhibition | Q96KQ7 | G9a H3K9 monomethylation, AlphaScreen, 2 h | Potency, µM (highest dose often 102 µM), most hits filed as inhibitors | 8.8% of 350,000 active | AID 504332; also: nearly all actives have a fitted effect of over 75% in size
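G9a (20 nM) preincubated 15 min RT with compounds, then 500 nM biotinylated H3K9 peptide and 20 uM SAM added; 2 h RT reaction. Monomethyl-H3K9 product detected by AlphaScreen with anti-H3K9me1 antibody, streptavidin donor and anti-rabbit IgG acceptor beads.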
Numbers stand for hits; [ ] = remark or other dose. Rows were chosen to be rich in hits. Some 10% of all compounds tested hit in one or more screens of this group. Unless noted, calls follow the shape of the dose curve; as a rule, active = well fitted inhibition curve with a large enough effect; inconclusive = small, poorly fitted or top-dose-only effect; inactive = no such curve, though single readings can be large or run the other way.

Results for O=C1NC(=O)N(CCc2ccc(F)cc2)C(=O)/C1=C/c1ccco1 ?
CtBP-E1A inh: inactive; JMJD2A Tudor: 39.8µM; BAZ2B block: 10µM; Six1-Eya2 blk: inconclusive; HP1b binding inh: 35.5µM; G9a inh: 10µM

How did COc1ccc2c(c1)C13CCCCC1C(C2)N(C)CC3 (centres undefined) do in these assays?
G9a inh: inactive[12.7 µM]

How did O=c1[nH]c(=O)n(CCC2=CCCCC2)c(O)c1C=NCc1cccnc1 do in these assays?
CtBP-E1A inh: inactive; JMJD2A Tudor: inactive; BAZ2B block: inactive; Six1-Eya2 blk: inactive; HP1b binding inh: inactive; G9a inh: 50µM

How did Cc1ccccc1-n1c(O)c(/C=N/Nc2nc3c(c(=O)n(C)c(=O)n3C)n2C)c(=O)[nH]c1=S do in these assays?
CtBP-E1A inh: -78; JMJD2A Tudor: inconclusive; BAZ2B block: inconclusive; Six1-Eya2 blk: -68; HP1b binding inh: inactive; G9a inh: inconclusive

Results for Cc1cc(/C=C2\C(=O)NC(=O)N(Cc3ccco3)C2=O)c(C)n1-c1ccc(C(=O)O)cc1 ?
CtBP-E1A inh: inactive; JMJD2A Tudor: inactive; BAZ2B block: 50µM; Six1-Eya2 blk: inactive; HP1b binding inh: inconclusive; G9a inh: 50µM

Results for Oc1ccccc1-c1ccccc1 ?
G9a inh: inactive

How did CN(C)c1ccc(C(O)P(=O)(OCc2ccccc2)c2ccc(N(C)C)cc2)cc1 (centres undefined) do in these assays?
CtBP-E1A inh: inactive; JMJD2A Tudor: 89.1µM; BAZ2B block: 39.8µM; Six1-Eya2 blk: inactive; HP1b binding inh: inconclusive; G9a inh: inactive[12.7 µM]

Results for COC(C(=O)C(O)C(C)O)C1Cc2cc3cc(OC4CC(OC5CC(O)C(OC)C(C)O5)C(OC(C)=O)C(C)O4)c(C)c(O)c3c(O)c2C(=O)C1OC1CC(OC2CC(OC3CC(C)(O)C(OC(C)=O)C(C)O3)C(O)C(C)O2)C(O)C(C)O1 (centres undefined) ?
G9a inh: inactive

What do the screens show for `CC(C)(C)C(=O)Cn1c(NCCCl)nc2ccccc21`?
CtBP-E1A inh: inactive; JMJD2A Tudor: inactive; BAZ2B block: inactive; Six1-Eya2 blk: inactive; HP1b binding inh: inactive; G9a inh: 39.8µM

How did Cc1[nH]c2ccc(OC(F)(F)F)cc2c1CCNCc1cccc([N+](=O)[O-])c1 do in these assays?
CtBP-E1A inh: inactive; JMJD2A Tudor: 7.1µM; BAZ2B block: 50µM; Six1-Eya2 blk: inactive; HP1b binding inh: inconclusive; G9a inh: 50µM

What do the screens show for `Cc1ccc(N/N=C/C=C/c2ccco2)cc1`?
CtBP-E1A inh: inactive; JMJD2A Tudor: 50µM; Six1-Eya2 blk: inactive; HP1b binding inh: inconclusive

Results for Cc1cc(/C=C2\C(=O)NC(=O)N(Cc3ccccc3Cl)C2=O)c(C)n1-c1ccc(C(=O)O)cc1 ?
CtBP-E1A inh: inactive; JMJD2A Tudor: inconclusive; BAZ2B block: 50µM; Six1-Eya2 blk: inactive; HP1b binding inh: 71µM; G9a inh: 25µM

What do the screens show for `CC(C)CC[C@@H](O)[C@](C)(O)C1CC[C@@]2(O)C3=CC(=O)[C@@H]4C[C@@H](O)[C@@H](O)C[C@]4(C)C3CC[C@]12C` (some centres undefined)?
CtBP-E1A inh: inactive; JMJD2A Tudor: inactive; Six1-Eya2 blk: inactive; HP1b binding inh: inactive

What do the screens show for `CN(C)C(=O)Oc1cc(OC(=O)N(C)C)cc([C@@H](O)CNC(C)(C)C)c1`?
G9a inh: inactive[21.5 µM]

Results for Cc1nc2cc(F)ccc2n1C1CCN(Cc2nnnn2CCc2ccccc2)CC1 ?
CtBP-E1A inh: inactive; JMJD2A Tudor: inactive; BAZ2B block: 56µM; Six1-Eya2 blk: inactive; HP1b binding inh: inactive; G9a inh: inactive

Results for CC(=O)OCC[N+](C)(C)C ?
CtBP-E1A inh: inactive; JMJD2A Tudor: inactive; BAZ2B block: inactive; Six1-Eya2 blk: inconclusive; HP1b binding inh: inactive; G9a inh: inactive

Results for O=C1NC(=O)N(c2ccccc2)C(=O)/C1=C/c1ccc2c(c1)Cc1ccccc1-2 ?
G9a inh: 6.3µM

Results for O=C(N/N=C1/CN2CCC1CC2)c1cccc(O)c1 ?
CtBP-E1A inh: inactive; JMJD2A Tudor: 44.7µM; BAZ2B block: inconclusive; Six1-Eya2 blk: inactive; HP1b binding inh: inactive; G9a inh: 10µM

How did CCCCCCC(=O)CCCCCC/C=C/C[C@@H](O)[C@H](O)[C@@](N)(CO)C(=O)O do in these assays?
G9a inh: inactive[12.7 µM]

How did CC(C)C[C@H]1C(=O)N2CCC[C@H]2[C@]2(O)O[C@](NC(=O)[C@@H]3C=C4c5cccc6[nH]c(Br)c(c56)CC4N(C)C3)(C(C)C)C(=O)N12 (some centres undefined) do in these assays?
CtBP-E1A inh: inactive; JMJD2A Tudor: inactive; BAZ2B block: inconclusive; Six1-Eya2 blk: inactive; HP1b binding inh: inactive; G9a inh: inconclusive

How did CCC1Nc2ncnc(N3CCN(c4ccccn4)CC3)c2N(Cc2ccc(Br)cc2)C1=O (centres undefined) do in these assays?
CtBP-E1A inh: inactive; JMJD2A Tudor: 79.4µM; Six1-Eya2 blk: inactive; HP1b binding inh: inactive

How did C[C@H](NC(=O)[C@@H](N)Cc1ccc(O)cc1)C(=O)N[C@@H](Cc1ccccc1)C(=O)NCC(=O)N[C@@H](Cc1ccc(O)cc1)C(=O)N1CCC[C@H]1C(=O)N[C@@H](CO)C(N)=O do in these assays?
G9a inh: inactive

What do the screens show for `COc1ccc(NC(=O)CCn2cc(C)c3ccccc32)cc1`?
CtBP-E1A inh: inactive; JMJD2A Tudor: inconclusive; BAZ2B block: inconclusive; Six1-Eya2 blk: inactive; HP1b binding inh: inactive; G9a inh: inconclusive

How did CCN[C@]1(c2cccs2)CCCCC1=O do in these assays?
G9a inh: inactive[21.5 µM]

How did CO[C@@H](C)[C@](O)(C(=O)OCC1=CCN2CC[C@@H](O)[C@H]12)C(C)C do in these assays?
G9a inh: inactive[21.5 µM]

Results for O=C(c1ccc(CNS(=O)(=O)c2ccc(Br)cc2)cc1)N1CCC2(CC1)OCCO2 ?
CtBP-E1A inh: inactive; JMJD2A Tudor: inactive; BAZ2B block: inactive; Six1-Eya2 blk: inactive; HP1b binding inh: inactive; G9a inh: inactive

Results for c1ccc2c(CN3CCN(C4CCCCC4)CC3)c[nH]c2c1 ?
CtBP-E1A inh: inactive; JMJD2A Tudor: inconclusive; BAZ2B block: 50µM; Six1-Eya2 blk: inactive; HP1b binding inh: inconclusive; G9a inh: 50µM
